These results are taken from ChEMBL document CHEMBL4513216, “Probing the Open Global Health Chemical Diversity Library for Multistage-Active Starting Points for Next-Generation Antimalarials” (ACS Infect Dis, 2020).

SMILES strings stand for the structures. The campaign covered roughly 68,000 compounds. About 2,700 (4%) showed an effect of 50% or more. This is one part of a sample in which strong results are shown more often than they occur.

The test system of this assay is Plasmodium berghei. Description: Screen against P. berghei liver stage (PbLuc), transformed with Luciferase, at 2uM. Format: functional, HepG2. To be noted: tested at 2 uM.
For `COc1ccccc1N1CCN(CC[C@H](O)c2ccccc2)CC1=O`, the INHIBITION is -23.57%.

Consider `CC(C(=O)NCc1ccnc(N2CCN(C)CC2)c1)n1cccn1` (stereo not drawn), for which the INHIBITION amounted to 53.12%.

`CCNC(=O)c1cn(C(C)(C)C)c2ncccc12`: the INHIBITION is 40.4%.

For `CCS(=O)(=O)CCN(CC1CCCO1)C1CCCC1` (stereo not drawn), the INHIBITION was -19.27%.

As to `O=C(C1CCC1)N1CCC2(CC1)OCCO2`, the INHIBITION is given as 11.87%.

For `c1cnc(NCc2cncc3c2CCN(CC2CC2)C3)nc1`, the INHIBITION is reported as 30.99%.

For the molecule `CC(C)COC(=O)N1CCCN(C(C)c2nc(C(C)C)no2)CC1` (stereo not drawn), the INHIBITION worked out at 4.49%.

For the molecule `CCN(C(=O)c1cccc2c1OCO2)c1ccccc1`, the INHIBITION is -0.15%.

As for `Cc1cnc(-c2nc(C3CCN(Cc4ccccc4O)CC3)no2)cn1`, the INHIBITION amounted to -10.49%.

In the case of `COC1COC2(CCN(Cc3ccco3)CC2)C1` (stereo not drawn), the INHIBITION is on record as 24.91%.

With `CCC(O)CN1CCN(C(=O)c2ccc(Cn3cccc3)cc2)CC1` (stereo not drawn), the INHIBITION worked out at -25.46%.

In the case of `Cc1ccc(C(=O)N2CCN(Cc3ccsc3)CC2)n1C`, the INHIBITION is listed as 43.52%.

`Cc1nc(CN(C)CC2CCCN(CCc3ccc(Cl)cc3)C2)no1` (stereo not drawn): the INHIBITION was found to be -7.76%.

On to `O[C@@H]1CC(CNCC2CC2)(COc2cccnc2)C[C@@H]1O` (stereo partly drawn), for which the INHIBITION was 39.62%.

With `CC(C)(C)n1cc(CNc2ccc(CNS(C)(=O)=O)cc2)cn1`, the INHIBITION is listed as 38.49%.

Take `CS(=O)(=O)NCC1CCCN(C(=O)Nc2cccc3ccccc23)C1` (stereo not drawn): the INHIBITION stood at 58.93%.

As to `CCc1ccccc1N1CC(c2nnc(N)s2)CC1=O` (stereo not drawn), the INHIBITION was found to be 51.78%.

Take `Cn1nc(C(C)(C)C)cc1NC(=O)Cn1ccnc1`: the INHIBITION is reported as -24.02%.

Consider `CC(NC(=O)N1CCC2(C1)OCCO2)c1cccc(Cl)c1` (stereo not drawn), for which the INHIBITION was found to be 22.12%.

Take `Cc1ccc(S(=O)(=O)NCCOc2ccc3nnc(C)n3n2)s1`: the INHIBITION came to 17.47%.

Take `COc1ccc(OC2CCN(C(=O)CCc3n[nH]c(N)n3)CC2)cc1`: the INHIBITION stood at -88.55%.

As for `CCc1cc(N2CCCNCC2)n2nc(C)c(C)c2n1`, the INHIBITION is on record as 14.23%.

With `COCC1CN(c2ccc(C#N)c(Cl)c2)CCO1` (stereo not drawn), the INHIBITION is 2.69%.

As to `CCOc1ccccc1NC(=O)CN(C)Cc1ccccc1Cl`, the INHIBITION worked out at 55.73%.

Turning to `Cc1ccccc1-c1cc(NC(=O)NC2CCC(O)CC2)n(CCO)n1` (stereo not drawn), the INHIBITION is 14.82%.

On to `Cc1ccc([C@]2(O)CC[C@H]3CN(Cc4cccnc4)C[C@H]32)nc1`, for which the INHIBITION turned out to be 12.16%.

Regarding `Cc1ccc(C2CN(C(=O)NCc3nnc4ccccn34)CCO2)o1` (stereo not drawn), the INHIBITION worked out at 26.03%.

With `Cc1nccn1CCC1CCCCN1Cc1cnc(N(C)C)nc1` (stereo not drawn), the INHIBITION is -4.51%.

For the molecule `CCS(=O)(=O)N1CCN(C)c2ncccc2C1`, the INHIBITION worked out at 4.07%.

Take `CN1CCN(Cc2cnc(S(=O)(=O)CC3CC3)n2CC2CCCO2)CC1` (stereo not drawn): the INHIBITION is on record as 1.8%.

On to `O=C(O)C(c1ccc2c(c1)OCO2)N1CCCCCC1` (stereo not drawn), for which the INHIBITION is listed as 59.48%.

With `CCC(C(=O)NC(C)(C)C)n1cccc(OC)c1=O` (stereo not drawn), the INHIBITION worked out at 56.16%.

`COCC(Nc1ncnc2sc(C(=O)O)c(C)c12)c1ccnn1C` (stereo not drawn): the INHIBITION came out at -1.87%.

`Cc1ccc(N2CCO[C@H]3CN(Cc4ccccn4)C[C@H]32)nn1`: the INHIBITION is 4.99%.

Regarding `O=C1NCCN1C1CCN(CC(O)c2ccccc2F)CC1` (stereo not drawn), the INHIBITION is -54.48%.

Take `CCS(=O)(=O)Nc1cnn(Cc2cccc(F)c2)c1`: the INHIBITION is 3.58%.

For the molecule `FC(F)(F)c1ccc2[nH]c([C@H]3CCNC3)nc2c1`, the INHIBITION is recorded as 62.8%.

Consider `Cn1cnc(S(=O)(=O)N2CC3(CCN(CC4CC4)C3)C2)c1`, for which the INHIBITION came out at 35.84%.

In the case of `O=C(C1CC(=O)N(c2ccccc2)C1)N1CCC2(CC1)OCCO2` (stereo not drawn), the INHIBITION worked out at 28.17%.

Consider `Cc1nccc(NCc2cncc3c2CCN(CC2CCOC2)C3)n1` (stereo not drawn), for which the INHIBITION is listed as 22.23%.

Consider `COC1CCN(C(=O)c2csc(-c3ccccc3F)n2)CC1`, for which the INHIBITION is given as 10.91%.

In the case of `CN(CCc1ccccc1)Cc1cc(C(=O)N2CCCC2(C)C)no1`, the INHIBITION was determined as 61.89%.

Turning to `CCCC(=O)N1CCC2(CC1)COC2`, the INHIBITION was 54.01%.

Regarding `CC(=O)N1CCCC1c1nccnc1Nc1ncccn1` (stereo not drawn), the INHIBITION amounted to 13.33%.

With `Cc1ccc(CN2C[C@@H]3CCN(Cc4cccnc4)C(=O)[C@H]3C2)s1`, the INHIBITION is recorded as 41.38%.

Take `COc1cc(NC(=O)c2ccc(C)cc2C)c(C(=O)N(C)C)cc1OC`: the INHIBITION turned out to be 26.48%.

Consider `Cc1ccc(-n2cc3[nH]c(=O)[nH]n3c2=O)cc1`, for which the INHIBITION is recorded as -15.37%.

As to `Cc1ccc(CCNC(=O)Cn2nc(C)n(Cc3ccccc3)c2=O)s1`, the INHIBITION is recorded as -8.8%.

For the molecule `CCn1cc(NC(=O)c2cccc(OCC(F)(F)F)n2)cn1`, the INHIBITION turned out to be -44.13%.

For the molecule `CC(=O)NCCNC(=O)CN1CCOC(Cn2cccn2)C1` (stereo not drawn), the INHIBITION was -21.68%.

As for `CN(CC(=O)NCC(F)(F)F)C(=O)c1ccc(C(=O)OC(C)(C)C)cc1`, the INHIBITION came out at -16.4%.

`CCn1cnnc1Cn1cccc(C(F)(F)F)c1=O`: the INHIBITION turned out to be 62.01%.

With `Cc1nc(CN2CCc3ncnc(-c4ccsc4)c3CC2)cs1`, the INHIBITION is 8.62%.
